These results are taken from PubChem BioAssay (NCATS).

Records with an inconclusive call do not appear. More than one record can exist for a structure, and the calls need not agree. Activity calls are given as the source filed them. Unless noted, the call rests on the fitted dose curve; in most records, active means well fitted curve in the direction sought with a large enough effect in the repeat runs; inconclusive means weak or mixed curves; inactive means no such curve, though single readings can be large; an effect the other way counts as inactive or inconclusive.
On the % scale 0 is the no-effect control and ±100 the full control effect; potency means the concentration at half of the fitted maximal effect.

Sequence of Cytochrome P450 2C9 (Homo sapiens) (P11712 whole entry, looked up): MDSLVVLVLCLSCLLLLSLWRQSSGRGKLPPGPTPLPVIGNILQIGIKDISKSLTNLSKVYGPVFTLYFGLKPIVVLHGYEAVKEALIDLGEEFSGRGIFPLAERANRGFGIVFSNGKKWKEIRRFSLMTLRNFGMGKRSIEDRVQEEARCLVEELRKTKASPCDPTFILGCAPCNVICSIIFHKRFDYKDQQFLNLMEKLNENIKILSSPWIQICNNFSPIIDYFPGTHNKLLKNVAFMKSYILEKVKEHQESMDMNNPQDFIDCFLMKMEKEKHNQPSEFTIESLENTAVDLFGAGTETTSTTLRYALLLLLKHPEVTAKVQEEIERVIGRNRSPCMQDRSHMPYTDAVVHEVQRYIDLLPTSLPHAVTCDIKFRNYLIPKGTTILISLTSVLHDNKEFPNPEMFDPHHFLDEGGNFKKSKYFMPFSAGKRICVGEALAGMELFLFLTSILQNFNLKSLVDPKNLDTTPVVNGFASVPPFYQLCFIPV

For one assay, the target named is Cytochrome P450 2C9 (Homo sapiens) (UniProt P11712). As to the kind of experiment: Cytochrome P450 family 2 subfamily C member 9 (CYP2C9) small molecule antagonists: luciferase biochemical (cell-free) qHTS assay (AID 1645842). Further: nearly all actives have a fitted effect of over 55% in size. The note with it: P450-Glo CYP2C9 enzyme assay, luciferin luminescence; series mostly up to 57.4 µM; activity change, negative = inhibition: at the top concentration. The method in brief:
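P450-Glo CYP2C9 system: proluciferin substrate with enzyme in mix containing 0.4% BSA, 10 min at room temperature, then NADPH regeneration solution added and incubated 1 h at 37C. Detection reagent stopped reaction; luminescence read after 20 min as RLU.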
For `c1ccc(CNCCNCc2ccccc2)cc1`, the “activity change, negative = inhibition” value was -2.41% (inactive).

As for `COc1cc(/C=C/C(=O)O[C@H]2CC[C@]34C[C@]35CC[C@]3(C)[C@@H]([C@H](C)CCC=C(C)C)CC[C@@]3(C)[C@@H]5CC[C@H]4C2(C)C)ccc1O`, the “activity change, negative = inhibition” value was 13.5% (inactive).

For the molecule `NC(=O)CC[C@@H]1NC(=O)[C@H](Cc2ccccc2)NC(=O)[C@H](Cc2ccc(O)cc2)NC(=O)CCSSC[C@@H](C(=O)N2CCC[C@H]2C(=O)N[C@@H](CCCN=C(N)N)C(=O)NCC(N)=O)NC(=O)[C@H](CC(N)=O)NC1=O`, the “activity change, negative = inhibition” value was 1.5% (inactive).

Regarding `CN(C)CC/C=C1\c2ccccc2Sc2ccc(Cl)cc21`, the “activity change, negative = inhibition” value is -18% (inactive).

Turning to `CO/N=C1\CN(c2nc3c(cc2F)c(=O)c(C(=O)O)cn3C2CC2)CC1CN` (stereo not drawn), the “activity change, negative = inhibition” value was 12.7% (inactive).

Regarding `CCN(CC)C(=O)N1CCN(C)CC1`, the “activity change, negative = inhibition” value is 10.2% (inactive).

Take `CNC(=O)CN(CCN(CCN(CC(=O)[O-])CC(=O)NC)CC(=O)[O-])CC(=O)[O-].O.[Gd+3]`: the “activity change, negative = inhibition” value was 6.51% (inactive).

For the molecule `NCCc1ccn[nH]1`, the “activity change, negative = inhibition” value is 8.73% (inactive).

Regarding `CCC(C(=O)OCCN(CC)CC)c1ccccc1` (stereo not drawn), the “activity change, negative = inhibition” value was 0.46% (inactive).

As to `OC[C@H]1O[C@@H](n2cnc3c(=S)nc[nH]c32)[C@H](O)[C@@H]1O`, the Potency was 11 µM (active).

For `OC[C@H]1O[C@H](O[C@]2(CCl)O[C@H](CCl)[C@@H](O)[C@@H]2O)[C@H](O)[C@@H](O)[C@H]1Cl`, the “activity change, negative = inhibition” value was -3.76% (inactive).

For the molecule `Cc1cc2c(cc1CC(=O)c1sccc1S(=O)(=O)Nc1onc(C)c1Cl)OCO2`, the Potency is 3.09 µM (active).

Consider `C[C@]12CC[C@@H]3c4ccc(O)cc4CC[C@H]3[C@@H]1C[C@@H](O)[C@@H]2O`, for which the “activity change, negative = inhibition” value is 10.4% (inactive).

Consider `CC1(C)OC[C@@H](COC(=O)CCc2ccc(OC[C@@H](O)CNCCNC(=O)N3CCOCC3)cc2)O1`, for which the “activity change, negative = inhibition” value is 8.8% (inactive).

`CCCCCCC[N+](CC)(CC)CCCCc1ccc(Cl)cc1`: the “activity change, negative = inhibition” value is 6.11% (inactive).

With `C[C@]12CC[C@H]3[C@@H](CCC4=CC(=O)CC[C@@]43C)[C@@H]1CC[C@@H]2C(=O)CO`, the “activity change, negative = inhibition” value is -24.3% (inactive).

`Cc1c(N(C)CS(=O)(=O)O)c(=O)n(-c2ccccc2)n1C`: the “activity change, negative = inhibition” value was 12% (inactive).

With `NC(=O)c1cc[n+](CC2=C(C(=O)[O-])N3C(=O)[C@@H](NC(=O)Cc4cccs4)[C@H]3SC2)cc1`, the “activity change, negative = inhibition” value was -2.18% (inactive).

On to `COc1cc(C(=S)N2CCOCC2)cc(OC)c1OC`, for which the “activity change, negative = inhibition” value was 7.51% (inactive).

For the molecule `NC(CO)(CO)CO`, the “activity change, negative = inhibition” value was 15.3% (inactive).

With `CC[C@@H](CO)NCCN[C@@H](CC)CO`, the “activity change, negative = inhibition” value was -1.79% (inactive).

For the molecule `COc1cc2c(cc1OC)C(C(C(=O)N(CCc1ccc(OC)c(OC)c1OC)CCc1ccc(OC)c(OC)c1OC)c1ccccc1)=NCC2` (stereo not drawn), the Potency was 4.36 µM (active).

Regarding `O=C1OC2(c3ccc(O)cc3Oc3cc(O)ccc32)c2ccccc21`, the “activity change, negative = inhibition” value was -22.9% (inactive).

As to `CC(O)(P(=O)(O)O)P(=O)(O)O`, the “activity change, negative = inhibition” value was 1.94% (inactive).

As for `Cc1c(C)n(Cc2ccccc2)c2ccc(C(=O)OCCN(C)C)cc12`, the Potency was 12.3 µM (active).

Regarding `CC(=O)Nc1c(I)cc(I)c(C(=O)O)c1I`, the “activity change, negative = inhibition” value was -15.9% (inactive).

In the case of `CCCCN1CCCC1C(=O)Nc1c(C)cc(C)cc1C` (stereo not drawn), the “activity change, negative = inhibition” value was -14.6% (inactive).

For `CC(C)(C(=O)c1cccnc1)c1cccnc1`, the “activity change, negative = inhibition” value is 1.18% (inactive).

Consider `OCc1ccccc1O`, for which the “activity change, negative = inhibition” value is 4.88% (inactive).

With `NC(=O)C(=O)N/N=C/c1ccc([N+](=O)[O-])o1`, the “activity change, negative = inhibition” value was -6.27% (inactive).

For the molecule `CCOC(=O)[C@H](CCc1ccccc1)N[C@@H](C)C(=O)N1Cc2ccccc2C[C@H]1C(=O)O`, the Potency is 6.92 µM (active) and inactive.

Test system in a further assay: not listed separately
As to the kind of experiment: Primary qHTS for inhibitors of nuclear receptor binding SET domain protein 2 (NSD2) in an isogenic RCH-ACV NSD2 p.E1099K mutant (9B) (AID 1645876; active means well fitted curve in the direction sought with a large enough effect; an effect the other way counts as inactive or inconclusive; further: nearly all actives have a fitted effect of over 70% in size). The following applies: RCH-ACV (leukaemia line) NSD2 E1099K (9B) viability, CellTiter-Glo, 72 h; series mostly up to 44.9 µM; activity change, negative = viability loss: at the top concentration. For orientation: qHTS replaces the single test concentration by a dilution series.
Consider `c1ccc(CNCCNCc2ccccc2)cc1`, for which the “activity change, negative = viability loss” value was -15% (inactive).

As for `NC(=O)CC[C@@H]1NC(=O)[C@H](Cc2ccccc2)NC(=O)[C@H](Cc2ccc(O)cc2)NC(=O)CCSSC[C@@H](C(=O)N2CCC[C@H]2C(=O)N[C@@H](CCCN=C(N)N)C(=O)NCC(N)=O)NC(=O)[C@H](CC(N)=O)NC1=O`, the call was inactive.

For the molecule `CCN(CC)C(=O)N1CCN(C)CC1`, the outcome was inactive.

In the case of `CNC(=O)CN(CCN(CCN(CC(=O)[O-])CC(=O)NC)CC(=O)[O-])CC(=O)[O-].O.[Gd+3]`, the outcome was inactive.

For the molecule `NCCc1ccn[nH]1`, the molecule was called inactive.

As to `CCC(C(=O)OCCN(CC)CC)c1ccccc1` (stereo not drawn), the molecule was classed as inactive.

Regarding `OC[C@H]1O[C@@H](n2cnc3c(=S)nc[nH]c32)[C@H](O)[C@@H]1O`, the Potency was 0.473 µM (active).

With `CN1CCC[C@@H]1c1cccnc1`, the “activity change, negative = viability loss” value is -5.94% (inactive).

`OC[C@H]1O[C@H](O[C@]2(CCl)O[C@H](CCl)[C@@H](O)[C@@H]2O)[C@H](O)[C@@H](O)[C@H]1Cl`: the Potency result was “inactive”.

In the case of `Cc1cc2c(cc1CC(=O)c1sccc1S(=O)(=O)Nc1onc(C)c1Cl)OCO2`, the Potency entry is “inactive”.

Regarding `C[C@]12CC[C@@H]3c4ccc(O)cc4CC[C@H]3[C@@H]1C[C@@H](O)[C@@H]2O`, the Potency result is “inactive”.

For the molecule `CC1(C)OC[C@@H](COC(=O)CCc2ccc(OC[C@@H](O)CNCCNC(=O)N3CCOCC3)cc2)O1`, the “activity change, negative = viability loss” value was -4.17% (inactive).

Consider `CCCCCCC[N+](CC)(CC)CCCCc1ccc(Cl)cc1`, for which the Potency is 1.88 µM (active).

For `Cc1c(N(C)CS(=O)(=O)O)c(=O)n(-c2ccccc2)n1C`, the “activity change, negative = viability loss” value is -3.95% (inactive).

Regarding `NC(=O)c1cc[n+](CC2=C(C(=O)[O-])N3C(=O)[C@@H](NC(=O)Cc4cccs4)[C@H]3SC2)cc1`, the “activity change, negative = viability loss” value is -7.85% (inactive).

With `COc1cc(C(=S)N2CCOCC2)cc(OC)c1OC`, the “activity change, negative = viability loss” value is 0.996% (inactive).

For the molecule `NC(CO)(CO)CO`, the outcome was inactive.

Regarding `CC[C@@H](CO)NCCN[C@@H](CC)CO`, the “activity change, negative = viability loss” value was 5.4% (inactive).

For the molecule `CC(O)(P(=O)(O)O)P(=O)(O)O`, the “activity change, negative = viability loss” value was 6.57% (inactive).

Consider `Cc1c(C)n(Cc2ccccc2)c2ccc(C(=O)OCCN(C)C)cc12`, for which the Potency was 10.6 µM (active).

In the case of `CC(=O)Nc1c(I)cc(I)c(C(=O)O)c1I`, the “activity change, negative = viability loss” value is -8.79% (inactive).

Turning to `OCc1ccccc1O`, the “activity change, negative = viability loss” value is -5.19% (inactive).
